Source: PubChem BioAssay AID504843 (Broad Institute, 2011)
The campaign covered roughly 1,200 compounds. About 360 (30%) were called active. How the calls were made is not given here. A selection follows. Results with a measured potency or affinity are listed apart.

test: antibacterial activity by ATP level – BacTiter-Glo luminescence, cherry-picked samples, counter-screen, dose response (AID 504843); conditions: bacterial growth; series mostly up to 15 µM;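 further: growth measured after 8 h incubation at 30 °C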

SMILES	outcome
C(=N\n1cncn1)/c1ccc(N2CCOCC2)cc1	inactive
Cc1cnc(C(=O)OCC(=O)c2ccc(-c3ccccc3)cc2)cn1	inactive
O=C(OCC(=O)N1CCCC1=O)c1cccc(S(=O)(=O)N2CCOCC2)c1	inactive
CN(C(=O)COC(=O)c1cccc(S(=O)(=O)N2CCOCC2)c1)C1CCS(=O)(=O)C1 (centres undefined)	inactive
Cc1ccc(C(=O)N/C(=C\c2cn(S(=O)(=O)N(C)C)c3ccccc23)C(=O)NCCCN2CCOCC2)cc1	inactive
COc1ccc(S(=O)(=O)N2CCN(CC(=O)Nc3c(C)n[nH]c3C)CC2)cc1OC	inactive
COc1ccc(C)cc1S(=O)(=O)N(CC(=O)NC1CCCC1)c1ccc(F)cc1	inactive
COc1cc(CNCc2ccccn2)ccc1OCc1c(Cl)cccc1Cl	inactive
Cc1nn(-c2ccccc2)c(Cl)c1/C=N/NC(=O)c1ccccc1NS(=O)(=O)c1cccs1	inactive
CCOC(=O)c1c(NC(=O)C2C3C=CC(C3)C2C(=O)O)sc2c1CCC(C)C2 (centres undefined)	inactive
COc1ccc(S(=O)(=O)N2CCC(C(=O)N3CCN(C)CC3)CC2)cc1Cl	inactive
COc1ccc(OC)c(S(=O)(=O)N2CCC(C(=O)NC3CC3)CC2)c1	inactive
COc1cccc(C(=O)N(CN2CCCC2=O)c2cccc(Cl)c2)c1OC	inactive
NS(=O)(=O)c1cc(C(=O)O)c(NCc2ccco2)cc1Cl	inactive
COc1ccc(S(=O)(=O)NCCSCc2ccco2)cc1Cl	inactive
CS(=O)(=O)c1ccc([C@@H](O)[C@@H](CF)NC(=O)C(Cl)Cl)cc1	inactive
CCC[C@@H]1C[C@@H](C(=O)N[C@H]([C@@H](C)O)[C@H]2O[C@H](SC)[C@H](O)[C@@H](O)C2O)N(C)C1 (some centres undefined)	inactive
O=C(O)CCc1ccc(-c2cccs2)o1	inactive
c1ccc(CC2=NCCN2)cc1	inactive
Cc1ccc2[nH]c(=O)c(CNS(=O)(=O)c3ccccc3)c(-c3ccccc3)c2c1	inactive
Cc1ccccc1Nc1nnc(C)c(=O)[nH]1	inactive
Cc1cccc(-c2onc3ccc(C4(C)OCCO4)cc23)c1	inactive

SMILES	outcome
COc1ccc(/C=N/NC(=O)COc2cc(C)cc(C)c2)cc1COC(C)=O	inactive
Cc1ccc(NC(=O)CSc2nccn2C)cc1F	inactive
CCn1c(SCC(=O)NC2CCCCC2)nnc1-c1cccnc1	inactive
Cc1ccc(N2CC(C(=O)Nc3cc(C(F)(F)F)ccc3N3CCCC3)CC2=O)cc1 (centres undefined)	inactive
CCOCCCNC(=O)C(c1ccc(C)cc1)N(Cc1cccs1)C(=O)c1ccccc1O (centres undefined)	inactive
COc1ccc(OC)c(C(=O)CSc2nnc(-c3cccs3)o2)c1	inactive
O=C(Nc1ccc(C(=O)O)cc1)/C(=C\C=C\c1ccccc1)NC(=O)c1ccccc1Br	inactive
Cc1noc(NS(=O)(=O)c2ccc(NC(=O)c3ccoc3C)cc2)c1C	inactive
O=C(O)c1ccn(COc2ccc(Br)cc2)n1	inactive
Cc1ccc(NC(=O)c2cc(N3C(=O)C4CC=CCC4C3=O)ccc2N2CCOCC2)cc1Cl (centres undefined)	inactive
CCOc1ccc(N(CC(=O)NCc2ccc(OC)cc2)S(=O)(=O)c2c(C)[nH]c(=O)[nH]c2=O)cc1	inactive
CN1CCc2c(sc3nc(SCC(=O)N4CCOCC4)nc(N)c23)C1	inactive
Cc1cc(C)c(C#N)c(Oc2ccccc2Br)n1	inactive
Cc1nnc(Nc2ccc(Cl)c(C(F)(F)F)c2)[nH]c1=O	inactive
CC(/C=N/NC(=O)c1n[nH]c2c1CCC2)=C\c1ccccc1	inactive
CCCN=C1N(CC)C[C@@H]2[C@@H]3C(=O)N(C)C(=O)[C@@H]3[C@](Cc3ccccc3)(C(=O)OC)N12	inactive
O=C(CCCc1nc2ccccc2s1)NC1CCOC1=O (centres undefined)	inactive
Cc1cccc(NC(=O)CN(c2ccc(F)cc2)S(C)(=O)=O)c1	inactive
Cc1cccc(CS(=O)(=O)c2ncc(Cl)c(C(=O)Nc3nnc(C(C)C)s3)n2)c1	inactive
O=C(C[C@H]1C[C@H](C(=O)N2CCOCC2)[C@@]2(CCC3CCCC3)c3[nH]c4cc(-c5ccco5)ccc4c3CCN2C1=O)NCCCn1ccnc1	inactive
CC(=O)Nc1ccc(/C=N/N2CCCCC2)cc1	inactive
Cc1ccc(/C=C2/C(=N)N3N=C(CC(=O)N4CCCC4)SC3=NC2=O)o1	inactive

SMILES	outcome
C=CCN1C(=O)c2ccc(C(=O)N3CCC(C(N)=O)CC3)cc2C1=O	inactive
CC(C)N1CCc2c(sc(NC(=O)c3ccc(S(=O)(=O)N4CCc5ccccc54)cc3)c2C(N)=O)C1	inactive
CC(NC(=O)c1ccc([N+](=O)[O-])o1)C12CC3CC(CC(C3)C1)C2 (centres undefined)	inactive
Cc1ccc2nc(C(=O)O)c(C(=O)O)nc2c1	inactive
NC(=O)Cn1c(-c2nonc2N)nc2ccccc21	inactive
CC(C)c1nn2c(=O)cc(CSc3ccccc3NC(=O)c3ccccc3F)nc2s1	inactive
COc1ccc(-n2c(Cc3cccn3C)nnc2SCC(=O)NCc2ccc(F)cc2)cc1	inactive
CC(=O)c1ccc(NC(=O)CSc2nnc(C3CC3)n2C2CC2)cc1	inactive
Cc1ccc2cc(CCNC(=O)C(=O)c3c(C)[nH]c4ccccc34)c(=O)[nH]c2c1	inactive
O=C(/C=C/c1ccccc1)Nc1cc(S(=O)(=O)N2CCOCC2)ccc1N1CCCC1	inactive
O=C(Nc1ccc(F)cc1)Nc1cc(S(=O)(=O)N2CCOCC2)ccc1N1CCCC1	inactive
CC(Sc1ccsc1[N+](=O)[O-])C(=O)N1CCN(c2ccccn2)CC1 (centres undefined)	inactive
Nc1ccn(CC(=O)N2CCN(c3ccccn3)CC2)c(=O)n1	inactive
COC(CNc1ncnc2sc(-c3ccccc3)cc12)OC	inactive
Cc1cccc(-c2nnc(-c3cccc(NC(=O)Cc4cccs4)c3)o2)c1	inactive
O=C(CSc1nnc(-c2cccnc2)o1)Nc1ccc(Cl)cc1	inactive
CSc1cccc(NC(=O)CN(C)S(=O)(=O)c2cnc[nH]2)c1	inactive
C[C@H](NC(=O)c1nc[nH]c1C(=O)NCCCCCNC(=O)OC(C)(C)C)c1ccccc1	inactive
CC1CCN(C(=O)c2[nH]cnc2C(=O)N[C@@H](C)C(=O)OC(C)(C)C)CC1	inactive
CCCCCCCN(c1ccccc1)[C@@H]1C[C@H]2CCCC(=O)N3CC[C@@H](C1)[C@@H]23	inactive
